High-throughput results from PubChem BioAssay.
rCAG RNA binder = binders of r(CAG) RNA repeats, primary screen, biochemical, fluorescence; r(CAG) RNA repeat, TO-PRO-1 dye displacement fluorescence; inhibition, % at 3 µM; hit rate 1.3% among 370,000; AID 651821, 2012;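 active = inhibition above the plate cutoff, the mean of all test compounds on that plate plus 3 SD, cut at about 35% in these data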;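 also: 0% = DMSO alone and 100% = 100 µM mitoxantrone as full dye displacement; higher means more dye released from RNA so lower well fluorescence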
NadD block = inhibitors of S. aureus NadD, primary screen, biochemical, colorimetric, uHTS | inhibition, % at 20 µM | hit rate 0.78% among 360,000 | purified NadD enzyme, colorimetric absorbance read-out | Nicotinate-nucleotide adenylyltransferase NadD (Staphylococcus aureus N315); in the data active = inhibition above about 26%
bovine MsrA act = bovine MsrA enzyme activators, primary screen, biochemical, absorbance, HTS. AID 602163, 2012. hit rate 0.3% among 360,000. purified bovine MsrA, absorbance read-out. activation, % at 10.6 µM; in the data active = activation above about 7.5%;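 also: 0% = vehicle and 100% = reference activator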
MsrA inh = bovine MsrA enzyme inhibitors, primary screen, biochemical, absorbance, HTS; Methionine sulfoxide reductase A (Bos taurus); purified bovine MsrA, absorbance read-out; inhibition, % at 15.5 µM; hit rate 0.75% among 360,000; in the data active = inhibition above about 4.5%;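 also: 0% = vehicle wells with enzyme and 100% = reference inhibitor wells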
rCAG bind conf = small molecules binding CAG repeat RNA – biochemical, fluorescence, confirmation; shares compounds with rCAG RNA binder; r(CAG) RNA repeat, TO-PRO-1 dye displacement fluorescence; inhibition, % at 3 µM; hit rate 70% among 4,300;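 active = inhibition above a per-plate cutoff, the mean inhibition of sample wells plus 3 SD, cut at about 35% in these data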;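 also: loss of TO-PRO-1 fluorescence as compound displaces dye from 1x1 AA loop RNA; 0% = DMSO only wells and 100% = 100 µM mitoxantrone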
DNA CAG counter = displacement of TO-PRO-1 from CAG DNA duplex, counter-screen for rCAG RNA repeat binder project, biochemical, fluorescence, TO-PRO-1 dye, d(CAG) DNA oligo; shares compounds with rCAG RNA binder; d(CAG) DNA oligo TO-PRO-1 dye displacement; inhibition, % at 3 µM; hit rate 94% among 4,300; AID 652068, 2013;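 active = inhibition above its plate's cutoff, the mean test-well inhibition plus 3 SD, cut at about 4.8% in these data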;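 also: 0% = DNA dye mix with DMSO and 100% = 100 µM mitoxantrone; hits displace the dye from DNA and so lower well fluorescence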
dCAG dye DR = inhibitors of DNA CAG/GTC TO-PRO-1 complex, dose response, counter-screen for rCAG RNA repeat binder project, biochemical, fluorescence, TO-PRO-1 dye. shares compounds with rCAG RNA binder. DNA CAG/GTC duplex TO-PRO-1 dye displacement fluorescence. IC50, µM. hit rate 20% among 250; in the data active = IC50 below about 10 µM
* marks the source's active call; other numbers are inactive results; i = inactive; · = no result given. An excerpt weighted towards active compounds, which were near 2.7% of everything screened.

SMILES	rCAG RNA binder	NadD block	bovine MsrA act	MsrA inh	rCAG bind conf	DNA CAG counter	others
CCCS(=O)(=O)N1CCC(C(=O)N2CCC(Cc3ccccc3)CC2)CC1	-2	2	2	0	·	·
COc1ccc(NC(=O)C2Cc3c(-c4cccc(C(C)=O)c4)ccnc3O2)cn1 (stereo unspecified)	-1	0	-9	0	·	·
CCOC(=O)C1=C(C)N=c2sc(=Cc3ccc(OCC(=O)O)cc3)c(=O)n2C1c1ccc(SC)cc1 (stereo unspecified)	82*	26	-2	1	71*	37*
O=C(O)Cn1cc(/C=c2/sc3nc4ccccc4n3c2=O)c2ccccc21	52*	5	0	0	90*	73*
COC(=O)c1[nH]c2ccccc2c1NC(=O)CN1CCN(C/C=C/c2ccccc2)CC1	-6	5	-6	-1	·	·
c1ccc(Nc2cccc3c(Nc4ccccc4)cccc23)cc1	7	0	2	0	·	·
CC(C)Oc1ccc(S(=O)(=O)N2CCOCC2)cc1NC(=O)C(C)Oc1ccc(F)cc1 (stereo unspecified)	-5	0	-1	0	·	·
Cc1cc(CC(=O)O)n(C)c1C(=O)c1ccc(Cl)cc1	3	2	-3	2	·	·
CCOc1ccccc1NC(=O)CSc1nc2nc(-c3cccs3)cc(C(F)(F)F)c2c(=O)[nH]1	70*	13	-5	2	79*	48*
Cc1ccccc1CN(C)C(C)C(=O)Nc1ccccc1F (stereo unspecified)	-7	-9	-1	0	·	·
CSCCC(NC(=O)c1ccccc1Cl)C(=O)Nc1ccncc1 (stereo unspecified)	-1	-1	-2	-1	·	·
CCOc1ccc(NC(=O)CC(NCc2ccccn2)C(=O)O)cc1 (stereo unspecified)	-2	-3	-2	0	·	·
O=C1CCC(=O)c2ccc3c4c(ccc1c24)CC3	49*	1	-3	1	4	3
CC(C)c1ccc(NC(=O)[C@@H]2CCC(=O)N2C2OC(=O)c3ccccc32)cc1 (stereo partly specified)	1	0	2	1	·	·
O=S(=O)(Nc1nc2ccccc2nc1NCCN1CCOCC1)c1cccc(Cl)c1	49*	-2	0	4	53*	10*	dCAG dye DR=>30
Cc1noc(COc2ccccc2OCC(N)=O)n1	-1	-3	-1	0	·	·
C=CCOc1ccccc1CN1CCCC(CCC(=O)N(C)CCc2ccccn2)C1 (stereo unspecified)	-9	-3	-3	-1	·	·
CCN(CC)S(=O)(=O)c1cc(NS(=O)(=O)c2cc(Cl)ccc2Cl)ccc1C	44*	-4	-7	-1	40*	12*
Cc1cccc(OCCCC(=O)Nc2ccc(S(=O)(=O)Nc3ncccn3)cc2)c1C	25	9	-4	0	·	·
C/C(=N\N=C(/N)SC1CC(=O)N(c2ccc(Cl)cc2)C1=O)c1cccs1 (stereo unspecified)	43*	9	-6	3	63*	24*
CC(C)C1Nc2ccc(C(=O)O)cc2C2C=CCC21 (stereo unspecified)	56*	1	-6	0	29	7.3*
COc1cc(/C=C/C(=O)Nc2ccc(S(=O)(=O)Nc3onc(C)c3C)cc2)cc(OC)c1OC	53*	-7	-2	4	51*	19*
CS(=O)(=O)C1=NSC2=NC(=O)/C(=C\c3ccc(OC(=O)c4ccco4)c(Br)c3)C(=N)N21	40*	6	-4	2	83*	53*
CC(=C\c1ccccc1)/C=C1/SC(=S)N(C(C(=O)O)C(C)C)C1=O (stereo unspecified)	69*	4	-6	1	63*	25*
COc1cc(/C=C(/C#N)C(=O)Nc2ccccc2)c(Br)cc1OCc1ccc(C(=O)O)cc1	46*	19	-1	0	73*	35*
